Assay [1] is described as follows: NCI Yeast Anticancer Drug Screen. Data for the rad50 strain (AID 155).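 Further: 0% = growth of vehicle-only cultures of the same strain.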 The conditions noted are these: S. cerevisiae rad50 strain growth inhibition, stronger effect = higher value. In a few lines:
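Relative growth inhibition (compound vs vehicle) was measured in yeast with a defined repair-gene alteration.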

The nature of assay [2]: NCI Yeast Anticancer Drug Screen. Data for the mec2-1 strain (AID 157). The conditions noted are these: S. cerevisiae mec2-1 strain, stronger effect = higher value. In a few lines: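 Vehicle-treated cultures served as reference for growth inhibition of compound-exposed mec2-1 yeast.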
Assay [3] is described as follows: NCI Yeast Anticancer Drug Screen. Data for the sgs1 mgt1 strain (AID 161).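 Further: 0% = growth of cultures given vehicle only.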 The conditions noted are these: S. cerevisiae sgs1 mgt1 strain, stronger effect = higher value. In a few lines: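 Read-out: growth inhibition vs vehicle controls. Cells: mutant yeast strain deficient in DNA damage repair.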
A short description of assay [4]: NCI Yeast Anticancer Drug Screen. Data for the cln2 rad14 strain (AID 165).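 Further: 0% = growth equal to vehicle treated cultures.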 Conditions: S. cerevisiae cln2 rad14 strain, stronger effect = higher value. In a few lines:
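Each compound was tested on cln2 rad14 yeast. Inhibition of growth was calculated against vehicle-exposed controls.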

Assay [5] is described as follows: NCI Yeast Anticancer Drug Screen. Data for the bub3 strain (AID 167). The conditions noted are these: S. cerevisiae bub3 mutant strain, stronger effect = higher value. In a few lines: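 Screening used yeast with an engineered genetic alteration affecting cell cycle control. Compound-exposed cultures were compared with vehicle cultures, and reduced growth was taken as inhibition.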

The nature of assay [6]: NCI Yeast Anticancer Drug Screen. Data for the mlh1 rad18 strain (AID 175). Conditions: S. cerevisiae mlh1 rad18 strain growth inhibition, stronger effect = higher value. In a few lines:
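Vehicle-treated cultures served as the reference for growth inhibition in a yeast strain carrying DNA damage repair alterations exposed to each compound.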

Setting [7] is: at 5.0 µM (retest, dose inferred, filed as 0.5).
[8] abbreviates: at 50.0 µM (retest, dose inferred, filed as 5.0).

SMILES strings stand for the structures. “And” between values parts separate entries of the source, which are not always exact repeats. Equal entries are not always repeated. Compounds without any hit were thinned out: in the full panel of roughly 79,000, 15% have a hit. More than one record can exist for a structure, and the calls need not agree. The source made the active and inactive calls. No stated cut-off is given here; in the data, active means growth inhibition above about 70%; inactive means the rest.

As for `O=S(=O)(O)c1ccc2cc(N=Nc3c(O)ccc4ccccc34)ccc2c1`, the growth inhibition in assay [1] (setting [7]) was 9% (inactive); in assay [1] (setting [8]), 15% (inactive); in assay [1] (at 50.0 µM) it was 19.9% (inactive); in assay [2] (setting [7]), 2% (inactive); in assay [2] (setting [8]), 12% (inactive); in assay [2] (at 50.0 µM) it was 5.45% (inactive). In addition, the growth inhibition in assay [3] (setting [7]) was 7% (inactive); in assay [3] (setting [8]) it was 72% (active); in assay [3] (at 50.0 µM) it was 75.3% (active); in assay [4] (setting [7]), -7% (inactive); in assay [4] (setting [8]), 0% (inactive); in assay [4] (at 50.0 µM), 33.4% (inactive). The growth inhibition in assay [5] (setting [7]) was -2% (inactive); in assay [5] (setting [8]), -21% (inactive); in assay [5] (at 50.0 µM), 3.5% (inactive); in assay [6] (setting [7]), 2% (inactive); in assay [6] (setting [8]), 10% (inactive); in assay [6] (at 50.0 µM), 34.9% (inactive).
`OC1(C2C=CC=C2)c2ccccc2C=Cc2ccccc21`: the growth inhibition in assay [1] (setting [7]) is 4% (inactive); in assay [1] (setting [8]), 51% (inactive); in assay [1] (at 50.0 µM), 91% (active); in assay [2] (setting [7]), 13% (inactive); in assay [2] (setting [8]), 48% (inactive); in assay [2] (at 50.0 µM) it was 10.7% (inactive). The growth inhibition was 4% (inactive) in assay [3] (setting [7]); 54% (inactive) in assay [3] (setting [8]); 78.6% (active) in assay [3] (at 50.0 µM); -36% (inactive) in assay [4] (setting [7]); 70% (active) in assay [4] (setting [8]); 48.4% (inactive) in assay [4] (at 50.0 µM). For the same compound, the growth inhibition is -14% (inactive) in assay [5] (setting [7]); -85% (inactive) in assay [5] (setting [8]); 69.5% (inactive) in assay [5] (at 50.0 µM); 9% (inactive) in assay [6] (setting [7]); 37% (inactive) in assay [6] (setting [8]); 89.6% (active) in assay [6] (at 50.0 µM).
On to `O=C1COC(=O)/C1=C/c1ccc2c(c1)OCO2`, for which the growth inhibition in assay [1] (setting [7]) is 12% (inactive) and 15% (inactive); in assay [1] (setting [8]) it was 78% (active) and 86% (active); in assay [1] (at 50.0 µM), 76.6% (active) and 77.4% (active); in assay [2] (setting [7]), 16% (inactive) and 26% (inactive); in assay [2] (setting [8]), 84% (active) and 90% (active); in assay [2] (at 50.0 µM) it was 64.1% (inactive) and 84.5% (active). The growth inhibition is 18% (inactive) in assay [3] (setting [7]); 69% (inactive) and 93% (active) in assay [3] (setting [8]); 78.5% (active) and 86.4% (active) in assay [3] (at 50.0 µM); 4% (inactive) and 15% (inactive) in assay [4] (setting [7]); 71% (active) and 61% (inactive) in assay [4] (setting [8]); 56% (inactive) and 54.6% (inactive) in assay [4] (at 50.0 µM). Further, the growth inhibition was 2% (inactive) and 4% (inactive) in assay [5] (setting [7]); 82% (active) and 89% (active) in assay [5] (setting [8]); 65.5% (inactive) and 88% (active) in assay [5] (at 50.0 µM); 9% (inactive) and 14% (inactive) in assay [6] (setting [7]); 81% (active) in assay [6] (setting [8]); 93.2% (active) and 95.1% (active) in assay [6] (at 50.0 µM).
For the compound `O=C(CNCc1ccccc1)Oc1c(Cl)c(Cl)c(Cl)c(Cl)c1Cl`, the growth inhibition in assay [1] (setting [7]) was 3% (inactive); in assay [1] (setting [8]) it was 32% (inactive); in assay [1] (at 50.0 µM), 72.5% (active); in assay [2] (setting [7]), 22% (inactive); in assay [2] (setting [8]), 43% (inactive); in assay [2] (at 50.0 µM), 62.5% (inactive). Moreover, the growth inhibition in assay [3] (setting [7]) is -13% (inactive); in assay [3] (setting [8]) it was 55% (inactive); in assay [3] (at 50.0 µM) it was 85.2% (active); in assay [4] (setting [7]) it was -5% (inactive); in assay [4] (setting [8]), 11% (inactive); in assay [4] (at 50.0 µM), 51.4% (inactive). In addition, the growth inhibition in assay [5] (setting [7]) is -4% (inactive); in assay [5] (setting [8]), 31% (inactive); in assay [5] (at 50.0 µM) it was 20% (inactive); in assay [6] (setting [7]) it was 29% (inactive); in assay [6] (setting [8]) it was 73% (active); in assay [6] (at 50.0 µM), 64.7% (inactive).
As for `CCSSC(=Nc1ccccc1)OCC(C)C`, the growth inhibition in assay [1] (setting [7]) was 17% (inactive); in assay [1] (setting [8]), 91% (active); in assay [1] (at 50.0 µM), 62% (inactive); in assay [2] (setting [7]), 18% (inactive); in assay [2] (setting [8]), 70% (active); in assay [2] (at 50.0 µM), 80.4% (active). The growth inhibition was 47% (inactive) in assay [3] (setting [7]); 97% (active) in assay [3] (setting [8]); 71.8% (active) in assay [3] (at 50.0 µM); 50% (inactive) in assay [4] (setting [7]); 92% (active) in assay [4] (setting [8]); 30.8% (inactive) in assay [4] (at 50.0 µM). Also, the growth inhibition was 52% (inactive) in assay [5] (setting [7]); 97% (active) in assay [5] (setting [8]); 84.4% (active) in assay [5] (at 50.0 µM); 23% (inactive) in assay [6] (setting [7]); 82% (active) in assay [6] (setting [8]); 80% (active) in assay [6] (at 50.0 µM).
As for `CC(=O)c1c2ccccc2cc2ccccc12`, the growth inhibition in assay [1] (setting [7]) is 7% (inactive) and 61% (inactive); in assay [1] (setting [8]), 74% (active) and 96% (active); in assay [1] (at 50.0 µM), 68.4% (inactive) and 92.3% (active); in assay [2] (setting [7]) it was 9% (inactive) and 44% (inactive); in assay [2] (setting [8]), 88% (active) and 98% (active); in assay [2] (at 50.0 µM) it was 79% (active) and 96.5% (active). For the same compound, the growth inhibition in assay [3] (setting [7]) was 6% (inactive) and 45% (inactive); in assay [3] (setting [8]) it was 77% (active) and 98% (active); in assay [3] (at 50.0 µM), 53% (inactive) and 94.7% (active); in assay [4] (setting [7]) it was 12% (inactive) and 49% (inactive); in assay [4] (setting [8]), 89% (active) and 96% (active); in assay [4] (at 50.0 µM), 72.4% (active) and 89.1% (active). Moreover, the growth inhibition in assay [5] (setting [7]) is 17% (inactive) and 56% (inactive); in assay [5] (setting [8]), 95% (active) and 97% (active); in assay [5] (at 50.0 µM), 79.5% (active) and 95.6% (active); in assay [6] (setting [7]), 9% (inactive) and 46% (inactive); in assay [6] (setting [8]), 94% (active) and 97% (active); in assay [6] (at 50.0 µM), 75% (active) and 96.2% (active).
For the compound `CCCCN(C(=O)CCl)c1ccccc1`, the growth inhibition in assay [1] (setting [7]) was 2% (inactive); in assay [1] (setting [8]), 13% (inactive); in assay [1] (at 50.0 µM), 50.3% (inactive); in assay [2] (setting [7]) it was -1% (inactive); in assay [2] (setting [8]), 9% (inactive); in assay [2] (at 50.0 µM) it was 19.1% (inactive). For the same compound, the growth inhibition in assay [3] (setting [7]) is -4% (inactive); in assay [3] (setting [8]) it was 3% (inactive); in assay [3] (at 50.0 µM), 54.2% (inactive); in assay [4] (setting [7]), 1% (inactive); in assay [4] (setting [8]), 5% (inactive); in assay [4] (at 50.0 µM), 20% (inactive). Moreover, the growth inhibition was -9% (inactive) in assay [5] (setting [7]); -16% (inactive) in assay [5] (setting [8]); 34.9% (inactive) in assay [5] (at 50.0 µM); 0% (inactive) in assay [6] (setting [7]); 10% (inactive) in assay [6] (setting [8]); 73.7% (active) in assay [6] (at 50.0 µM).
